Compound activity from PubChem.
IL-2 act: activators of IL-2; IL-2 activation reporter assay, cell-based qHTS; stimulated with anti-CD3/CD4/CD28 beads; in transgenic mouse T cells; activation, % (series mostly up to about 46 µM); 0.065% of 360,000 active; in the data active = activation above about 50%; inconclusive = mostly about 30% to 49%; also: 0% is about no effect
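Unstimulated transgenic mouse T cells, 750 per well, received compound and, after 60 minutes, anti-CD3/anti-CD4 bead plus anti-CD28 stimulation. EGFP and DsRed were quantified after 18 hours.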
BRCA1 expr act: activators of BRCA1 expression; Potency, µM (top dose mostly 46.1 µM), for inactives: at the top dose activation, hits mostly activators; MCF7-BRCA1-FFLuc reporter, luminescence, 48 h; response scale: scaled: vehicle 0%, 10 µM genistein 100%; 1.1% of 380,000 active; also: potency is read from the fitted curve at half-maximal effect; nearly all actives have a fitted effect of over 80% in size
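Reporter cells (MCF7, BRCA1 promoter-firefly luciferase) received library compounds across a concentration series for 48 h. End-point luminescence was measured and concentration-effect curves derived after normalization.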
a7 integrin act: integrin-mediated muscular dystrophy alleviation activation; alpha7betagal myoblasts, beta-gal FDG fluorescence, 48 h; Potency, µM (doses to about 38.3 µM), for inactives: top-dose activation, hits mostly activators; 0.064% of 350,000 active;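 also: potency is read from the fitted curve at half-maximal effect; 100% = response of the positive control SU9516; nearly all actives have a fitted effect of over 60% in size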
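Alpha7betagal+/- myoblasts (passage 13) were plated 16-24 hr, then exposed to compounds (1:260 dilution of DMSO stock) for 48 hours at 37C. After MPER lysis, β-galactosidase reporter activity was read as FDG fluorescence (ex 480/em 540) after 30 minutes.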
PKM2 activator: activators of human pyruvate kinase M2; purified PKM2, Kinase-Glo ATP luminescence, activation; response scale: 0% is enzyme alone, no compound; Potency, µM (highest dose often 57.5 µM), inactives show top-dose activation, hits mostly activators; 0.34% of 260,000 active; AID 1631; also: potency is read from the fitted curve at half-maximal effect; % is scaled to controls: 0 for no effect and ±100 for the full control effect; nearly all actives have a fitted effect of over 55% in size
Target sequence (P14618 whole entry, looked up): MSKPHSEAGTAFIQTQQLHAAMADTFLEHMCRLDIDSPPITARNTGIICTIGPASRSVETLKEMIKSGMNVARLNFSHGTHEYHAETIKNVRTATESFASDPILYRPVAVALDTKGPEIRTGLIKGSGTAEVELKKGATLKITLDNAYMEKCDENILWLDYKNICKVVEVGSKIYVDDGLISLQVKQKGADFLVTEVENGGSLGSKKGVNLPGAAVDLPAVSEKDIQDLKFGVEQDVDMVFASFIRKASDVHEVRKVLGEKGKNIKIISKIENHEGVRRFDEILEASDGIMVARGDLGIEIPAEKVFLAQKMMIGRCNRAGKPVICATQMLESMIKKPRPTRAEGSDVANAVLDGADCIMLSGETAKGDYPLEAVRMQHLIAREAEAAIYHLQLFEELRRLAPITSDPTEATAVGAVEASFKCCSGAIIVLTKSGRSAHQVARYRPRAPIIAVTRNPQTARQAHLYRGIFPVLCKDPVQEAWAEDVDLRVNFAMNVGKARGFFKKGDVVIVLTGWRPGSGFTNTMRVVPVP
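Kinase-Glo luminescence reports ATP generated from ADP (0.1 mM) and PEP (0.5 mM) by purified hPK-M2 after 1 h at room temperature, pH 7.2 imidazole buffer; intermediate enzyme activity allows detecting inhibitors and activators.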
Apoferritin bind: binds horse apoferritin like a general anesthetic | P02791 | apoferritin/1-aminoanthracene competitive binding, fluorescence | Potency, µM (top dose mostly 77.5 µM), for the others: top-dose activity change, negative = displacement, hits mostly inhibitors | 0.074% of 350,000 active; also: potency is read from the fitted curve at half-maximal effect; % is scaled to controls: 0 for no effect and ±100 for the full control effect; nearly all actives have a fitted effect of over 20% in size
Target sequence (P02791 2-175 limits assumed): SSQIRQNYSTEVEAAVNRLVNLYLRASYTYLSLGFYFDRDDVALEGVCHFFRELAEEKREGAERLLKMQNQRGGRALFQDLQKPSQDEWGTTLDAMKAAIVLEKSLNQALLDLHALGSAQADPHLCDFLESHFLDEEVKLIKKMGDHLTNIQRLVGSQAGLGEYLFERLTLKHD
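Steps: apoferritin (10 uM) was premixed with half-saturated 1-AMA in PBS, compounds were pin-transferred, plates stood 10 min at room temperature, fluorescence was read at 380/535 nm, and curves were fitted with a Hill equation.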
HeLa viability: reduces HeLa cell viability in PKM2 activator counter-screen. shares compounds with PKM2 activator. HeLa viability, CellTiter-Glo ATP luminescence, 24 h. activity change, negative = cytotoxicity, % at 57.5 µM. 230 tested, under 10 active. AID 1898; also: % of control where 0% means no effect
Starred values were filed as active, the others as inactive; u = inconclusive; x = no result shown; [ ] = dose if it differs, or a comment. In the library only some 1.3% were active in any assay of this set; here they are far more common. Unless noted, calls follow the shape of the dose curve; as a rule, active = well fitted curve in the direction sought with a large enough effect; inconclusive = small, poorly fitted or top-dose-only effect, or another doubt; inactive = no such curve, though single readings can be large; an effect the other way counts as inactive or inconclusive.

SMILES | IL-2 act | BRCA1 expr act | a7 integrin act | PKM2 activator | Apoferritin bind | HeLa viability
NCC(=O)c1c[nH]c2ccccc12 | x | 13% | x | x | x | x
CCCN1C(=O)S/C(=C/c2ccc(N3CCOCC3)o2)C1=O | 23 | 75% | -7% | 1µM* | 6% | 0
Cc1ccc(S(=O)(=O)N2CCCN(S(=O)(=O)c3ccc4ccccc4c3)CC2)cc1 | -1 | -68% | 26% | 0.71µM* | 2% | -18
COc1cc(-c2nnn(CC(=O)N3CCOCC3)n2)cc(OC)c1OC | 2 | -2% | 1% | -3% | -7% | x
COc1ccc(CCC(=O)N2CCN(S(=O)(=O)c3ccc4ccccc4c3)CC2)cc1 | 0 | -42% | -3% | 0.79µM* | 44% | -9
Cn1c(=O)n(C)c2cc(S(=O)(=O)Nc3ccccc3O)ccc21 | 1 | -37% | 17% | u | -13% | x
COc1ccc(N2CCN(C(c3ccc(C)cc3)c3nnnn3C(C)(C)C)CC2)cc1 (stereo not given) | x | 5% | x | x | x | x
Nc1nc2ccc(O)cc2s1 | 0 | -4% | -25% | 3% | 2% | x
Cc1ccc(NS(=O)(=O)c2cc3c4c(cccc4c2)C(=O)NC3=O)cc1C | -1 | -27% | -50% | 4µM* | -13% | u
Cc1ccc(-n2nnc(-c3cccnc3)n2)cc1 | 0 | u | 8% | x | x | x
Cc1ccc2oc(C(=O)N(C)Cc3ccc(C)o3)c(C)c2c1 | -4 | 48% | -42% | 6.3µM* | 1% | 2
CC(=O)N1N=C(c2ccncc2)CC1c1ccccc1O (stereo not given) | 1 | 21% | -9% | 4.5µM* | -2% | -4
Fc1ccccc1Cn1nnc2c(-n3ccnc3)ncnc21 | -3 | 0% | -11% | 1.1µM* | u | 0
Cn1c(SCC(=O)N/N=C/C=C\c2ccco2)nc2ccccc21 | -2 | 0% | -31% | 7.1µM* | u | -3
Cc1ccc(S(=O)(=O)N2CCN(c3nc(-n4cncn4)nc4ccccc34)CC2)cc1 | x | 4% | x | x | x | x
COc1ccc(CCNc2ccc(S(=O)(=O)N3CCCC3)cc2[N+](=O)[O-])cc1 | -4 | -32% | 5% | 3.2µM* | -23% | -4
Cc1ccc(C)c2[nH]c(=O)c(CN(Cc3ccco3)C(=O)Nc3ccccc3)cc12 | -1 | -8% | 11% | 7.9µM* | -12% | u
CCOc1cc(-c2noc(CCC(=O)Nc3cccnc3)n2)ccc1OC | 0 | 12% | -6% | 1.4µM* | -5% | -4
O=S(=O)(c1ccc(Cl)cc1)N1CCN(S(=O)(=O)c2ccc3c(c2)OCCO3)CC1 | x | x | x | x | x | u
COC(=O)N1C2CC(=O)O[C@@H]3c4cc5c(cc4[C@]1(C)[C@@]3(Br)c1ccccc12)OCO5 | x | x | x | -2%[11.5 µM] | x | x
CCC1(CC)Nc2ccccc2C(=O)N1c1ccc(OC)cc1 | 1 | u | u | -9% | 67% | x
COc1ccc(OC)c(NC(=O)CSc2n[nH]c(-c3ccccc3Cl)n2)c1 | x | x | x | x | -13% | x
O=C(CCc1nnc(-c2ccc(-c3ccccc3)cc2)o1)N1CCCCC1 | -1 | -4% | -2% | 1% | -17% | x
CC(C)=CCC1(CC=C(C)C)C(=O)C(C(=O)c2ccccc2)=C2OC(C)(C)CCC2(CC=C(C)C)C1=O (stereo not given) | x | x | x | x | -12%[15.3 µM] | x
COc1ccc2nc3oc(C(=O)N4CC(C)CC(C)C4)cc3cc2c1 (stereo not given) | -4 | 65% | -28% | x | u | x
SMILES | IL-2 act | BRCA1 expr act | a7 integrin act | PKM2 activator | Apoferritin bind | HeLa viability
CCCCCCCCCCCCC/C=C/[C@@H](O)[C@H](CO)NC(=O)CCCCC | x | x | x | x | -17% | x
Cc1ccc(-n2cc(S(=O)(=O)c3ccc(C)cc3)[nH]c2=O)cc1 | -2 | 0% | 19% | 7.1µM* | -11% | 4
Cc1cc(C(=O)COC(=O)c2ccc(NC(=O)CC#N)cc2)c(C)n1CC(F)(F)F | -2 | u | -9% | x | x | x
Cc1cc(I)ccc1Nc1nc(NCCN2CCOCC2)nc(N2CCOCC2)n1 | x | 0% | x | x | x | x
Cc1cc2oc(=O)sc2cc1NS(=O)(=O)c1ccccc1 | 0 | -44% | 11% | u | -10% | x
COc1cc(C2=NOC(C(=O)Nc3cc(C)on3)C2)cc(OC)c1OC (stereo not given) | 0 | 28% | 31% | 2% | -6% | x
c1ccc(-c2nn3c(Cn4cnc5ccccc54)nnc3s2)cc1 | -1 | 1% | -15% | 3.2µM* | -8% | 2
O=C(C[N+]12CN3CN(CN(C3)C1)C2)c1ccc(O)c(O)c1 | x | 3% | x | x | x | x
COc1ccc(-c2ccc(-c3noc(-c4ccccc4)n3)c(OC)n2)cc1 | -2 | 37% | 25% | 1% | -12% | x
O=S(=O)(c1ccc(F)cc1)N1CCN(S(=O)(=O)c2ccc3c(c2)OCCO3)CC1 | 0 | -4% | x | x | x | 10
Cn1ccc2cc(S(=O)(=O)N3CCN(S(=O)(=O)c4c(F)cccc4F)CC3)ccc21 | x | x | x | x | x | -4
N#Cc1ccc(S(=O)(=O)N2CCN(S(=O)(=O)c3ccc4c(c3)OCCO4)CC2)cc1 | x | x | x | x | x | -12
O=S(=O)(c1ccc2ccccc2c1)N1CCN(S(=O)(=O)c2c(F)cccc2F)CC1 | -1 | u | x | x | x | u
CCCS(=O)(=O)c1ncc(Cl)c(C(=O)Nc2sc3c(c2C(=O)NCC)CCCC3)n1 | x | 0% | x | x | x | x
Cc1ccc(Cl)cc1NC(=O)c1oc2ccc(S(=O)(=O)N3CCC4(CC3)OCCO4)cc2c1C | x | x | x | x | -8% | x
CCCN1CCN(CCCNC(=O)c2ccc3c(c2)sc2nc(-c4ccc(C)cc4)cn23)CC1 | x | x | x | x | -2% | x
CCCc1cc(F)c(S(=O)(=O)N2CCN(S(=O)(=O)c3ccc4c(c3)OCCO4)CC2)cc1F | x | x | x | x | x | -1
COC(=O)c1c(NC(=O)CCc2ccc(C)o2)sc(C)c1C | -3 | -26% | -3% | 7.9µM* | -19% | -1
Cc1nc2ccc(S(=O)(=O)N3CCN(S(=O)(=O)c4c(F)cccc4F)CC3)cc2s1 | x | x | x | x | x | -1
Cn1c(NCc2ccccc2O)nc2ccccc21 | 0 | u | 7% | 24% | -22% | x
Nc1nc2ccc(S(=O)(=O)c3ccc4nc(N)sc4c3)cc2s1 | 0 | -25% | -6% | 14µM* | -13% | 0
Cc1nnc2sc(SCC(=O)Nc3nccs3)nn2c1=O | 0 | 23% | -19% | 1.4µM* | -5% | 0
